Tm shift data for 21 compounds are collected here from PubChem BioAssay AID382 (SGCOxCompounds, 2006).

The source made the active and inactive calls. How the calls were made is not given here.

The target in the first experiment is Dual specificity protein kinase CLK1 (Homo sapiens) (UniProt P49759). Briefly: CLK1 binders by thermal stabilization, biophysical, recombinant human kinase, DSF (AID 382). Conditions: at 10 µM, protein 2 µM, buffer 10 mM HEPES, pH 7.5, NaCl 150 mM, stronger effect = higher value.
Chain of Dual specificity protein kinase CLK1 (Homo sapiens) (P49759 whole entry, looked up): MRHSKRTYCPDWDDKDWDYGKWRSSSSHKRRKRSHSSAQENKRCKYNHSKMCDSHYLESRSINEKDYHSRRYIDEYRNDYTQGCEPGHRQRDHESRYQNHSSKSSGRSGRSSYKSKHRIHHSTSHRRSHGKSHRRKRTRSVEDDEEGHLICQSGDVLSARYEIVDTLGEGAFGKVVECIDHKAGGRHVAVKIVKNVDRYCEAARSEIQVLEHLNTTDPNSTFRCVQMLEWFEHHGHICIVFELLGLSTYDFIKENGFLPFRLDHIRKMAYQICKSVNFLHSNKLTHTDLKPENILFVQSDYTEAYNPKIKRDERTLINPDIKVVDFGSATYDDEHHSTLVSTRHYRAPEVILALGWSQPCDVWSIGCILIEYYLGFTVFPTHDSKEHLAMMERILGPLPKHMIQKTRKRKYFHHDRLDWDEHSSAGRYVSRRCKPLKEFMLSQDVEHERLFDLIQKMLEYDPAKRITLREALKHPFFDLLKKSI
On to `c1csc(-c2cnc3ccc(NCC4CC4)nn23)c1`, for which the Tm shift is 3.52 Celsius (active).

As for `Clc1cccc(Nc2ccn3ncc(-c4ccsc4)c3n2)c1`, the Tm shift is 3.45 Celsius (active). Turning to `c1ccc(-c2cnc3ccc(NCc4cccs4)nn23)cc1`, the Tm shift was 3.23 Celsius (active). On to `CC(C)c1ccc(Nc2ccn3ncc(-c4ccsc4)c3n2)cc1`, for which the Tm shift is 4.63 Celsius (active).

Still in this experiment, the particulars now being: at 10 µM, protein 2 µM, buffer 10 mM HEPES, pH 7.5, NaCl 150 mM, with 50 µM L-Arg/L-Glu (1:1), stronger effect = higher value.
In the case of `Oc1cccc(-c2cnc3ccc(NCC4CC4)nn23)c1`, the Tm shift was 3.9 Celsius (active).

With `COC(=O)c1ccc(-c2cnc3ccc(NC4CCOCC4)nn23)cc1`, the Tm shift was 4.3 Celsius (active). With `CC(C)[C@@H](CO)Nc1ccc2ncc(-c3cccc(O)c3)n2n1`, the Tm shift is 4.2 Celsius (active). Consider `c1cncc(-c2cnc3ccc(NC4CCOCC4)nn23)c1`, for which the Tm shift was 3.3 Celsius (active). Turning to `O=c1[nH]c(O)c2c1c1c3ccccc3nc1n1cncc21`, the Tm shift is 4.5 Celsius (active). Same read-out and setting: the figure for `CC(C)[C@@H](CO)Nc1ccc2ncc(-c3cccc(C(F)(F)F)c3)n2n1` is 5.1 Celsius (active); for `CCC(CO)Nc1ccc2ncc(-c3ccc(OC)nc3)n2n1` (stereo unspecified) it is 4.5 Celsius (active).

On to `O=C(c1ccc(Nc2nccc(-c3cc4ccccc4s3)n2)cc1)N1CCC(N2CCCC2)CC1`, for which the Tm shift was 6.1 Celsius (active). On the same count and under the same terms, for `O=C1NCc2c1c1c3ccccc3[nH]c1c1[nH]c3ccccc3c21` the value was 3.1 Celsius (active); for `N#CCCc1ccc2c(c1)-c1[nH]c3ccc(-n4oo4)cc3c1CC(=O)N2`, 3.1 Celsius (active). Same read-out and setting: for `COCCNc1ccc2ncc(-c3cccc(C(C)=O)c3)n2n1` the value was 5.1 Celsius (active); for `Nc1cccc(-c2cnn3ccc(Nc4cccc(Cl)c4)nc23)c1`, 3.6 Celsius (active). Still for that read-out and setting: for `CC(=O)c1cccc(-c2cnc3ccc(N[C@H](CO)C(C)C)nn23)c1` the value was 6.7 Celsius (active).

On to `CC(C)[C@@H](CO)Nc1ccc2ncc(-c3cccc(F)c3)n2n1`, for which the Tm shift was 3.9 Celsius (active). `Nc1ccc(-c2cnc3ccc(NC4CCOCC4)nn23)cc1`: the Tm shift was 4.8 Celsius (active). Regarding `CCCCc1c(-c2ccc(O)cc2)[nH]c2nccnc12`, the Tm shift was 3.5 Celsius (active). On the same count and under the same terms, the figure for `OCC1=C(O)C(O)[C@@H](N2CNc3cc(Cl)c(Cl)cc32)O1` (stereo partly specified) is 3.1 Celsius (active).
